This is an account of results in PubChem BioAssay AID434970 (Sanford-Burnham Center for Chemical Genomics, 2010).

Structures are written as SMILES. Screen size: about 11,000 compounds; about 310 (2.8%) were called active. Cut-off read from the data, not from the text of the source: active = activity change below about -85%; inactive = the rest. Shown is part of a subset that was picked to be rich in actives.

This test concerns intestinal alkaline phosphatase [Mus musculus]. Put plainly: mouse intestinal phosphatase enzyme activation – biochemical, luminescence, single concentration, confirmation (AID 434970). The following applies: purified mouse IAP, CDP-Star luminescence, 30 min, at 10 µM; activation factor: measured here: IAP activation factor, stronger effect = higher value; activity change, negative = activation: stronger effect = lower value.
Turning to `O=C(Nc1nc2ccc(S(=O)(=O)N3CCCCC3)cc2s1)C1CCCO1` (stereo not drawn), the activation factor came out at 0.96 and the activity change, negative = activation is 4.05% (inactive).
In the same order, the values of `COC(=O)C1=C(C)NC2=C(C(=O)C(C(=O)OC)C(c3ccc(OC)cc3)C2)C1c1ccccn1` (stereo not drawn) are 1.07 and -6.6% (inactive).
For `Cn1c(Cn2cnc3ccccc32)nnc1SCC(=O)CC(=O)Nc1ccccc1`, in that order: 0.996 and 0.45% (inactive).
Turning to `CCn1nnnc1SCC(=O)Nc1ccc2c(c1)OCO2`, the activation factor stood at 0.992 and the activity change, negative = activation is 0.8% (inactive).
`COc1cccc(NC(=O)NCCCCc2ccccc2)c1`: the activation factor was determined as 2.16 and the activity change, negative = activation was -116% (active).
For `CC(C)Oc1cccc(C(=O)Nc2ccc(N3CCN(S(C)(=O)=O)CC3)cc2)c1`, in that order: 1.1 and -10.2% (inactive).
In the same order, the values of `Cc1cc(C)c2c(n1)nn1c(NCCOCCO)cc(C)nc21` are 0.968 and 3.25% (inactive).
In the same order, the values of `Cc1ccc(NC(=O)Nc2ccccc2F)cc1S(=O)(=O)N1CCOCC1` are 1.52 and -51.6% (inactive).
With `CC(=O)Nc1ccc(Nc2nc(C)nc3c2oc2ccccc23)cc1`, the activation factor came out at 1.01 and the activity change, negative = activation is -1.3% (inactive).
For `O=C(NCCc1ccc(Cl)cc1)c1cccnc1`, in that order: 0.957 and 4.3% (inactive).
Regarding `COc1cccc(-c2csc(NC(=O)Nc3ccccc3)n2)c1`, the activation factor came out at 2.11 and the activity change, negative = activation is -111% (active).
Turning to `COC(=O)[C@H](Cc1ccc(O)cc1)NC(=O)Cn1cnc2c(NCc3ccccc3)ncnc21`, the activation factor was 1.08 and the activity change, negative = activation was -8.5% (inactive).
Take `COC(=O)Nc1ccc2c(c1)OCO2`: the activation factor was determined as 0.903 and the activity change, negative = activation was 9.6% (inactive).
In the same order, the values of `COc1ccc(C2CC(c3cccc(F)c3)=NN2c2ccc(S(N)(=O)=O)cc2)cc1` (stereo not drawn) are 1.67 and -67.2% (inactive).
In the same order, the values of `CC(NC(=O)Nc1ccc(Cl)cc1)c1ccccc1` (stereo not drawn) are 2.11 and -111% (active).
For `COCc1c(C)cc(C)c(/C=N/O)c1C`, in that order: 0.951 and 4.9% (inactive).
Consider `CC1(C)Cc2c(sc3c2C2=NCCN2C=N3)CO1`, for which the activation factor turned out to be 0.94 and the activity change, negative = activation was 5.95% (inactive).
Turning to `CC1CN(c2nc3c(c(=O)n(Cc4ccc(Cl)c(Cl)c4)c(=O)n3C)n2C)CC(C)O1` (stereo not drawn), the activation factor is 1.01 and the activity change, negative = activation was -0.8% (inactive).
As for `Cc1cc(C)cc(NC(=O)Nc2ccc(-n3ccc(C(F)(F)F)n3)cc2)c1`, the activation factor came to 2.36 and the activity change, negative = activation is -136% (active).
For `O=C(NCCNS(=O)(=O)c1ccccc1)c1cc(OCC(F)(F)F)ccc1OCC(F)(F)F`, in that order: 1.09 and -9.5% (inactive).
`C[C@H](CO)N1C[C@H](C)[C@@H](CN(C)S(C)(=O)=O)Oc2ccc(NC(=O)Nc3ccc(C(F)(F)F)cc3)cc2C1=O`: the activation factor was 1.83 and the activity change, negative = activation is -83.2% (inactive).
For `CC(C)(C)c1ccc(NC(=O)NC2CCCc3ccccc32)cc1` (stereo not drawn), in that order: 3.53 and -253% (active).
For `C[C@@H]1CN([C@@H](C)CO)C(=O)c2cc(NC(=O)Nc3ccccc3)ccc2O[C@H]1CN(C)C(=O)Nc1cccc2ccccc12`, in that order: 1.8 and -79.6% (inactive).
For `C[C@H](CO)N1C[C@H](C)[C@@H](CN(C)S(=O)(=O)c2cccs2)Oc2ccc(NC(=O)NC3CCCCC3)cc2C1=O`, in that order: 2.6 and -160% (active).
For the compound `O=C(C[C@H]1C[C@H](C(=O)N2CCCCC2)[C@@]2(CCc3ccccc3)c3[nH]c4ccc(Cl)cc4c3CCN2C1=O)NCc1cccc(C(F)(F)F)c1`, the activation factor is 1.15 and the activity change, negative = activation was -15% (inactive).
For `NC(=O)c1c(NC(=O)CSc2nnc(-c3ccco3)n2-c2ccccc2)sc2c1CCC2`, in that order: 0.759 and 24.1% (inactive).
For `CCN(CC)C(=O)[C@H]1CC(CC(=O)NCCC2=CCCCC2)C(=O)N2CCc3c([nH]c4ccc(OC)cc34)[C@]12C` (stereo partly drawn), the activation factor was found to be 1.07 and the activity change, negative = activation is -7.45% (inactive).
In the same order, the values of `COc1ccc(C(=O)OC(C(=O)c2ccccc2)c2ccccc2)cc1` (stereo not drawn) are 0.982 and 1.8% (inactive).
With `CC(C)C(=O)Nc1cccc(C(=O)Nc2ccc3c(c2)OCO3)c1`, the activation factor turned out to be 0.972 and the activity change, negative = activation was 2.8% (inactive).
In the same order, the values of `O=S(=O)(N[C@H](CO)c1ccccc1)c1ccc(Br)cc1F` are 1.03 and -2.75% (inactive).
In the same order, the values of `CCc1cc(Cn2nc(-c3ccccc3)cc2C(=O)NCc2ccc(C)cc2)on1` are 1.7 and -69.7% (inactive).
For `Cc1sc2nc(SCC(=O)Nc3c(C)n(C)n(-c4ccccc4)c3=O)n(C)c(=O)c2c1C`, in that order: 0.771 and 22.9% (inactive).
On to `CCOc1ccccc1N(CC(=O)Nc1ccc(C)cc1)S(C)(=O)=O`, for which the activation factor was found to be 0.98 and the activity change, negative = activation was 2.05% (inactive).
On to `S=C(Nc1cc(Cl)cc(Cl)c1)NC1CCN(Cc2ccccc2)CC1`, for which the activation factor was 1.54 and the activity change, negative = activation was -53.5% (inactive).
In the case of `O=C(NCCc1ccccc1)c1nc2nc(-c3cccs3)cc(C(F)(F)F)n2n1`, the activation factor is 0.956 and the activity change, negative = activation was 4.4% (inactive).
For `CCc1cc(Cn2nc(-c3ccccc3)cc2C(=O)NCc2cccc(Br)c2)on1`, in that order: 2.8 and -180% (active).
For `O=C(O)C1=C(C(=O)Nc2ccc(F)c(Cl)c2)CCCC1`, in that order: 0.98 and 2% (inactive).
In the same order, the values of `Cc1noc(-c2ccccc2)c1NC(=O)Nc1ccc(Cl)cc1` are 1.7 and -70.2% (inactive).
Regarding `CCCCCCN(C(=O)CCCN1C(=O)NC(c2ccc(-c3ccccc3)cc2)C(C(=O)OCc2ccccc2)=C1C)C(C)C(=O)NCCCC` (stereo not drawn), the activation factor came to 1.42 and the activity change, negative = activation was -41.5% (inactive).
With `Cc1ccc(C)c(N(C(=O)CCC(=O)Nc2cc(C)on2)C(C(=O)NC2CCCC2)c2ccco2)c1` (stereo not drawn), the activation factor turned out to be 0.998 and the activity change, negative = activation is 0.2% (inactive).
For `Cn1cc(CN2CCC(C(=O)Nc3cccc(-c4cccc(F)c4)c3)CC2)cn1`, in that order: 2.29 and -129% (active).
Turning to `N#CCCn1c(=S)[nH]c2ccccc21`, the activation factor worked out at 0.98 and the activity change, negative = activation was 2% (inactive).
As to `Cc1ccc(NC2=NC(C(=O)Nc3ccc(C)c(C)c3)CC(=O)N2)cc1` (stereo not drawn), the activation factor worked out at 0.958 and the activity change, negative = activation was 4.15% (inactive).
In the same order, the values of `O=C(c1ccco1)N1CCN(C(=O)C2CCN(S(=O)(=O)c3cnc[nH]3)CC2)CC1` are 0.909 and 9.15% (inactive).
For `CN(C)S(=O)(=O)Oc1cccc(C(=O)Nc2ccc(Cl)cc2)c1`, in that order: 0.992 and 0.85% (inactive).
For `CCN(CC)CCNC(=O)c1ccc(NC(=O)Nc2cccc3ccccc23)cc1`, in that order: 2.6 and -160% (active).
Consider `O=C(Nc1ccccc1)Nc1ccc(Br)c(Cl)c1`, for which the activation factor was 1.82 and the activity change, negative = activation was -82.4% (inactive).
In the same order, the values of `COc1cccc(NC(=O)NC(C)C2CC3CCC2C3)c1` (stereo not drawn) are 1.97 and -96.6% (active).
`CCCCC1=CC2=C(c3ccco3)C(=O)C(C)(OC(=O)c3ccc(OC)cc3)C(=O)C2=CN1Cc1ccc2c(c1)OCO2` (stereo not drawn): the activation factor was 0.503 and the activity change, negative = activation is 49.7% (inactive).
For `C#CCOCCOCCOCCNc1nc(N2CCN(C(=O)CCCCCCCCCCNC(=O)[C@@H](CCSC)n3cc(CCO)nn3)CC2)nc(N2CCN(C(=O)CCCCCCCCCCNC(=O)[C@H](CCCN=C(N)N)n3cc(C[C@@H](C)CC)nn3)CC2)n1`, in that order: 8.61 and -761% (active).
In the same order, the values of `CCOC(=O)N1CCC(NC(=O)C2CCC(Cn3c(=O)[nH]c4ccccc4c3=O)CC2)CC1` (stereo not drawn) are 0.908 and 9.15% (inactive).
In the same order, the values of `COc1ccc(N2C(=O)C3CCCN3C2c2ccccc2)cc1Cl` (stereo not drawn) are 0.895 and 10.5% (inactive).
Take `FC(F)(F)c1ccc(NC(=S)NC2CCCCC2)cc1`: the activation factor turned out to be 1.25 and the activity change, negative = activation was -24.9% (inactive).
In the same order, the values of `Cc1ccc(S(=O)(=O)N2CCC(C(=O)Nc3ccc(C(C)C)cc3)CC2)cc1` are 3.49 and -249% (active).
For `CC(C)OC(=O)CSc1nc2cccnc2n1C1CCCCC1`, in that order: 0.982 and 1.75% (inactive).
In the same order, the values of `COc1ccc(C2CC(c3ccccc3)n3nnnc3N2)cc1` (stereo not drawn) are 1.15 and -14.9% (inactive).
On to `CCCN1Cc2cc(OC)ccc2-c2ccccc2S1(=O)=O`, for which the activation factor was 1.13 and the activity change, negative = activation is -13.1% (inactive).
In the same order, the values of `Cc1cc(C(=O)CSc2nnc(-c3cccc(F)c3)n2N)c(C)n1Cc1ccc2c(c1)OCO2` are 0.849 and 15.2% (inactive).
In the same order, the values of `CCn1c(NCc2ccccn2)nc2ccccc21` are 0.877 and 12.3% (inactive).
In the same order, the values of `CCc1ccc(NC(=O)C2CC(=O)N(C(C)C)C2)cc1` (stereo not drawn) are 0.925 and 7.45% (inactive).
Consider `CCCn1c(Nc2ccccc2C)nc2ccccc21`, for which the activation factor came out at 0.988 and the activity change, negative = activation was 1.25% (inactive).
For `S=C(NCc1cccnc1)Nc1cc(Cl)cc(Cl)c1`, in that order: 1.38 and -38.4% (inactive).
For `CCOC(=O)c1ccc(NC(=O)NC2CC3CCC(C2)N3Cc2nnnn2Cc2ccco2)cc1` (stereo not drawn), in that order: 1.95 and -94.8% (inactive).
In the same order, the values of `CC1(C)CC2CC(C)(CN2C(=O)CN2C(=O)c3ccccc3C2=O)C1` (stereo not drawn) are 1.09 and -8.65% (inactive).
Regarding `O=S(=O)(c1ccc2ccccc2c1)N1CCCOC1`, the activation factor came out at 1.17 and the activity change, negative = activation was -16.5% (inactive).
For `CC(C)CCNC(=O)Nc1ccc2c(c1)N(C)C(=O)CS2`, in that order: 1.53 and -52.8% (inactive).
For `O=C(c1ccco1)N1CCN(CC(O)Cn2c3ccccc3c3ccccc32)CC1` (stereo not drawn), in that order: 0.97 and 2.95% (inactive).
In the same order, the values of `COC(=O)[C@H]1C2CCC(C(=O)OC)(CC2)[C@H]1C(=O)OC` are 0.915 and 8.55% (inactive).
As to `CCc1ccc(NC(=O)NC2CCCCCCC2)cc1`, the activation factor was 3.13 and the activity change, negative = activation was -213% (active).
For `CCOC(=O)c1sc(N=NC2=C(O)CCCC2=O)c(C(=O)OCC)c1C`, in that order: 0.794 and 20.6% (inactive).
On to `C#CCOCCOCCOCCNc1nc(N2CCN(C(=O)CCCCCCCCCCNC(=O)[C@@H](CCSC)n3cc(CCO)nn3)CC2)nc(N2CCN(C(=O)CCCCCCCCCCNC(=O)[C@H]([C@@H](C)CC)n3cc(CCCCCN)nn3)CC2)n1`, for which the activation factor is 7.35 and the activity change, negative = activation was -635% (active).
For `C[C@@H]1CN([C@@H](C)CO)C(=O)Cc2cc(NC(=O)Nc3cccc4ccccc34)ccc2O[C@@H]1CN(C)Cc1ccc(C(F)(F)F)cc1`, in that order: 1.75 and -75% (inactive).
Take `Cc1noc(C)c1S(=O)(=O)Nc1ccc(C(=O)NC2CCCCCC2)cc1`: the activation factor is 1.07 and the activity change, negative = activation was -7.15% (inactive).
In the same order, the values of `CCN(CC)S(=O)(=O)c1ccc(NC(=O)CN(c2cccc(F)c2)S(C)(=O)=O)cc1` are 0.911 and 8.85% (inactive).
In the same order, the values of `Cc1onc(-c2ccccc2)c1C(=O)NCc1cccs1` are 1.01 and -0.85% (inactive).
For `Cn1ncc(Cl)c1C(=O)Nc1cccc(Cl)c1`, the activation factor stood at 1.01 and the activity change, negative = activation is -1.1% (inactive).
As for `Cn1cccc1C(=O)OCC(=O)Nc1ccc2c(c1)CCC2`, the activation factor worked out at 1.05 and the activity change, negative = activation is -5.05% (inactive).
For `COc1cccc(NC(=O)Nc2cccn(Cc3ccccc3)c2=O)c1`, in that order: 1.01 and -1.1% (inactive).
On to `COc1ccccc1CN1CCC(n2nccc2NC(=O)CCCc2ccccc2)CC1`, for which the activation factor is 2.08 and the activity change, negative = activation was -108% (active).
